Screening results: PubChem BioAssay, National Center for Advancing Translational Sciences (NCATS)
Sampled rows, rich in hits. Any-hit rate of the full collection: about 11%.
HEK293 tox: kills HEK 293 cells. hit rate 6.6% among 94,000. AID 1345083. Potency, µM (doses to about 115 µM), for inactives: top-dose activity change, negative = cytotoxicity, most hits filed as inhibitors. HEK 293 viability, ATP luminescence (CellTiter-Glo), 48-72 h; also: % is scaled to controls: 0 for no effect and ±100 for the full control effect; nearly all actives have a fitted effect of over 60% in size
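HEK 293 cells at 250 cells/well were exposed to compounds by pintool transfer for 48 or 72 hr at 37 degree Celsius, 5% CO2. Viability was read as ATP-coupled luminescence with CellTiter-Glo after 10 min at room temperature.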
hNpr1 antagonist: blocks ANP-stimulated signaling of human Npr1 receptor; P16066; HEK293 hNpr1 GloSensor cGMP, ANP-stimulated luminescence; Potency, µM (series often up to 46.3 µM), for inactives: at the top dose activity change, negative = inhibition, hits mostly inhibitors; hit rate 1.6% among 76,000; AID 1347048; calls by dose curve; also: % is scaled to controls: 0 for no effect and ±100 for the full control effect; nearly all actives have a fitted effect of over 60% in size
Target sequence (P16066 whole entry, looked up): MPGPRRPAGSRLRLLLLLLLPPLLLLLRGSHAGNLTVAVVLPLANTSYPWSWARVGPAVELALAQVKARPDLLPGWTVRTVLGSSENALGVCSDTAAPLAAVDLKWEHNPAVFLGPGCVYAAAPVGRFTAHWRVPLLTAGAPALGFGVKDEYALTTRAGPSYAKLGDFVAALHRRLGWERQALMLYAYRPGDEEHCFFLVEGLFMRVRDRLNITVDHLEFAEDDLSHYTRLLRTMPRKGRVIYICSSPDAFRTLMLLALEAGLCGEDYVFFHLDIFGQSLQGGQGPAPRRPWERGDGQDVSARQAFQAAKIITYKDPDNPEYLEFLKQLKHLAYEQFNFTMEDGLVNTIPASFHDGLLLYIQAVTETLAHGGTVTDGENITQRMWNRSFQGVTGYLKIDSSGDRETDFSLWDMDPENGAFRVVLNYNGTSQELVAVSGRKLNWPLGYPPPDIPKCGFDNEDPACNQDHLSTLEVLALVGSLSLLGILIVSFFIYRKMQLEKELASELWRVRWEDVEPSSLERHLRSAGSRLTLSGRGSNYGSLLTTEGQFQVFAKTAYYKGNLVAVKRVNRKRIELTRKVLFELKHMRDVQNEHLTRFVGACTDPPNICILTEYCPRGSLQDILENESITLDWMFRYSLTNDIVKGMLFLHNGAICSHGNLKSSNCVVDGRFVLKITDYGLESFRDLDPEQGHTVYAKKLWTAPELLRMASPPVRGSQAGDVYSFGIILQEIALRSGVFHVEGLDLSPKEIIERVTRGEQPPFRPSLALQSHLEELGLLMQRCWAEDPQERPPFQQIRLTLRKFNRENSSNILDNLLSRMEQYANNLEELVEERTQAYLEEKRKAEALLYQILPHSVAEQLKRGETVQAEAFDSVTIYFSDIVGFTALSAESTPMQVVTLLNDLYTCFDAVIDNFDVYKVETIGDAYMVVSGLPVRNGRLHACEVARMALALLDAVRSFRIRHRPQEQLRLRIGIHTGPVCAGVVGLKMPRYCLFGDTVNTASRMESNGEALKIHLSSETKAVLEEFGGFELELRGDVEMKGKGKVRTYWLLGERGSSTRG
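Compound pre-incubated 30 min at room temperature on GloSensor-loaded HEK293 cells stably carrying hNpr1 and the pGS-40F cGMP biosensor. Stimulation uses hNppA at 0.1 nM final; luminescence is taken at baseline and 20 min post-agonist.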
3T3 cytotox: cytotoxic compounds in NIH 3T3 cells; AID 1345082; NIH 3T3 viability, CellTiter-Glo ATP luminescence, 48-72 h; hit rate 4.3% among 94,000; Potency, µM (doses to about 96.7 µM), inactives show at the highest dose activity change, negative = cytotoxicity, hits mostly inhibitors; also: % is scaled to controls: 0 for no effect and ±100 for the full control effect; nearly all actives have a fitted effect of over 55% in size
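Mouse fibroblast NIH 3T3 cells, 400 per well, received compound via pintool and were incubated for 48 or 72 hr prior to CellTiter-Glo ATP luminescence measurement.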
FLuc inh: Photinus pyralis luciferase inhibition | P08659 | purified P. pyralis luciferase, luminescence, biochemical | Potency, µM (titrated, usually from 115 µM), actives largely listed as inhibitors | hit rate 2.5% among 76,000 | AID 1347043; also: % is scaled to controls: 0 for no effect and ±100 for the full control effect; nearly all actives have a fitted effect of over 65% in size
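Luminescence read by CCD imager after adding enzyme (10nM final) to wells holding compound, titrated in qHTS. Substrates 10uM each D-luciferin and ATP; buffer 50mM Tris acetate pH 7.5, 10mM Mg acetate, Tween-20, BSA.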
Npr1 antag conf: hNpr1 antagonism, confirmation assay; shares compounds with hNpr1 antagonist; HEK293 hNpr1 cGMP GloSensor luminescence, ANP-stimulated; Potency, µM (titrated, usually from 57.6 µM), without a hit: at the top dose activity change, negative = inhibition, usual class: inhibitors; hit rate 76% among 1,400; calls by dose curve; also: nearly all actives have a fitted effect of over 70% in size
NPR2 antag: hNpr2 antagonism, selectivity versus Npr1; shares compounds with hNpr1 antagonist; hit rate 67% among 1,400; Potency, µM (doses to about 57.6 µM), for the others: at the top dose activity change, negative = inhibition, actives largely listed as inhibitors; HEK293 hNpr2 GloSensor cGMP luminescence, CNP-stimulated; calls by dose curve; also: nearly all actives have a fitted effect of over 70% in size
FLuc inh counter: FLuc enzyme inhibition, Npr1 counter-screen; Potency, µM (top dose mostly 57.6 µM), for the others: at the highest dose activity change, negative = inhibition, usual class: inhibitors; hit rate 0.7% among 1,400; purified FLuc enzyme, luminescence, Km substrate; shares compounds with hNpr1 antagonist; also: 0% is about no effect
GloSensor ctrl: reduces cGMP signal in GloSensor control cells; shares compounds with hNpr1 antagonist; HEK293 GloSensor cGMP, SNP-stimulated, luminescence; Potency, µM (doses to about 57.6 µM), for the others: top-dose activity change, negative = inhibition, hits mostly inhibitors; hit rate 69% among 1,400; calls by dose curve; also: % is scaled to controls: 0 for no effect and ±100 for the full control effect; nearly all actives have a fitted effect of over 70% in size
* hit, by the source's call; i = inactive; ? = inconclusive; . = no result given; [ ] = remark or other dose. Unless noted, calls follow the shape of the dose curve; as a rule, active = well fitted curve in the direction sought with a large enough effect; inconclusive = small, poorly fitted or top-dose-only effect, or another doubt; inactive = no such curve, though single readings can be large; an effect the other way counts as inactive or inconclusive. Potency is read from the fitted curve at half-maximal effect.

SMILES	HEK293 tox	hNpr1 antagonist	3T3 cytotox	FLuc inh	Npr1 antag conf	NPR2 antag	FLuc inh counter	GloSensor ctrl
COCCCNC(=O)c1ccc(Cn2ccn3nc4c(c3c2=O)CCCC4)cc1	?	3%	?	i	.	.	.	.
COCCN1CCC(C(=O)Nc2cccc(NC(=O)Cc3ccccc3)c2)C1 (stereo not given)	3%	6%	-6%	i	.	.	.	.
COc1ccc(C(=O)N2CCC(Cc3nc(-c4ccc(F)cc4)no3)CC2)cc1F	?	1.1µM*	?	i	1.1µM*	1.7µM*	0%	1.1µM*
O=C(Cc1ccccc1F)N1CC(Oc2ccc(-c3noc(-c4cccnc4)n3)cc2)C1	-43%	-29%	-2%	i	22µM*	22µM*	-14%	22µM*
O=C(N[C@H](c1ccccn1)C1CC(O)C1)C1(c2ccc(Cl)cc2)CCC1 (stereo not given in full)	?	?	-19%	i	?	19µM*	1%	1%
COc1ccc(CC(=O)N2CCC(Cc3nc(-c4ccc(F)cc4)no3)CC2)cc1	?	5.6µM*	?	i	7.7µM*	6.9µM*	-2%	6.1µM*
CCOc1ccc(C(=O)NC2CCN(c3cnn(CC)c(=O)c3)CC2)cc1	-5%	-11%	28µM*	i	-7%	-22%	1%	?
CCCCOC(=O)N1C[C@@H](C(N)=O)[C@@H]2Oc3c(C)cccc3[C@@H]21	?	.	-23%	.	.	.	.	.
Cc1ccc([S+](=O)([O-])N2CCCC(N3C(=O)c4c(c(C)nn4-c4ccccc4)C3C(C)C)C2)cc1 (stereo not given)	i	.	-18%	.	.	.	.	.
COc1ccc(-c2ccccc2NC(=O)C2CCCN(Cc3ccc(O)c(OC)c3)C2)cc1 (stereo not given)	?	-1%	?	i	.	.	.	.
OC1(c2csc(CN3CCN(c4ccccn4)CC3)n2)CCN(Cc2ccccc2)CC1	?	-2%	-27%	i	.	.	.	.
Cc1ccc(-c2cccc(CN3CCCC(NC(=O)Cc4cccc(Cl)c4)C3)c2)cc1Cl (stereo not given)	i	.	-14%	.	.	.	.	.
FC(F)(F)c1cccc2c(N3CCOC(C(F)(F)F)C3)ccnc12 (stereo not given)	?	10µM*	-46%	i	24µM*	?	4%	19µM*
COc1ccc(C(=O)N2CCC(Oc3ncccc3C(=O)N3CCCCC3)C2)c(C)c1 (stereo not given)	-12%	-14%	i	i	.	.	.	.
COc1cc(C)c(-c2nc(Cn3cccn3)c(C)o2)cc1C	?	9%	-13%	i	.	.	.	.
O=C(c1cc(F)ccc1Br)N1CCN(c2ccnc3ccnn23)CC1	?	.	-25%	.	.	.	.	.
CC(C)c1noc(-c2cn(C3CCCN(C(=O)c4cccc5[nH]ccc45)C3)nn2)n1 (stereo not given)	?	13µM*	?	i	27µM*	?	-18%	22µM*
O=C1COc2ccc(OCc3ccc(F)cc3)nc2CN1CCOc1ccccc1	?	32µM*	?	i	35µM*	35µM*	-3%[86.2 µM]	28µM*
FC(F)(F)C1CN(c2ccnc3ccc(Cl)cc23)CCO1 (stereo not given)	40µM*	11µM*	?	i	22µM*	22µM*	0%	22µM*
COc1ccccc1C(=O)N1CC(Oc2ccc(-c3nc(-c4ccccc4)no3)cc2)C1	?	11µM*	?	i	24µM*	24µM*	-25%	22µM*
COc1ccc(-c2noc(CC3CCN(C(=O)c4ccc5c(c4)OCO5)CC3)n2)cc1	?	2.8µM*	?	i	5.4µM*	6.1µM*	1%	4.8µM*
O=C1CC(c2noc(C3CCC3)n2)CN1C1CCCCC1 (stereo not given)	i	0%	-3%	i	.	.	.	.
O=C(c1ccccc1F)N1CCN(C(=O)c2nnn3c2COC(c2ccccc2)C3)CC1 (stereo not given)	?	-11%	-9%	i	.	.	.	.
O=C1Nc2ccccc2CN(CC2CCCCC2)C12CCNCC2	35µM*	.	?	.	19µM*	6.1µM*	3%	-21%
COc1ccc(N2CC(C(=O)NCc3cccs3)NC2=O)cc1 (stereo not given)	-26%[172 µM]	15%[70.6 µM]	-21%[138 µM]	i	.	.	.	.
SMILES	HEK293 tox	hNpr1 antagonist	3T3 cytotox	FLuc inh	Npr1 antag conf	NPR2 antag	FLuc inh counter	GloSensor ctrl
O=C1NC2(CCN(Cc3ccccc3C(F)(F)F)C2)Oc2ccccc21 (stereo not given)	-3%	4%	-3%	i	.	.	.	.
COCc1nc(CCNC(=O)c2cnn3c(C)c(Cc4ccccc4Cl)c(C)nc23)no1	?	0%	?	i	.	.	.	.
O=C(C1CCCN1C(=O)Cc1cccc(Cl)c1)N1CCC(N2Cc3cccn3C2=O)CC1 (stereo not given)	3%	.	-3%	.	.	.	.	.
COCc1cccc(-c2n[nH]c3c2CC(=O)N(CC2CCOCC2)C3)c1	-26%[172 µM]	6%[70.6 µM]	?	i	.	.	.	.
c1ccc(CCCN[C@H]2CO[C@H]3[C@@H]2OC[C@@H]3n2cc(-c3ccccc3)nn2)cc1	?	10µM*	?	i	16µM*	20µM*	0%[86.2 µM]	16µM*
Cc1nonc1CN1CCN(c2cc(C3CC(N)C3)nc(N)n2)CC1 (stereo not given)	-18%	2%	-15%	i	.	.	.	.
O=C(NCCOc1ccccc1)c1cnc2n1CCN(Cc1c[nH]c3ccccc13)CC2	100µM*	?	?	i	31µM*	?	4%[86.2 µM]	35µM*
O=C1CC2(CCN(Cc3cccc(OCc4ccccc4Cl)c3)CC2)CN1	?	9%	?	?	.	.	.	.
O=C(CCc1nc2ccccc2s1)N1CCCC(c2nc(C3CCOCC3)no2)C1 (stereo not given)	?	-14%	-26%	i	-10%	2%	-7%	-4%
